The source of these data is PubChem BioAssay (EPA / NIEHS).

Each structure is given as a SMILES string. Several values for one entry are separate records, joined by “and”; a condition that tells them apart may be missing. Equal entries are not always repeated. Inconclusive results are not listed. Activity calls are given as the source filed them. Rule for the calls, unless noted: active = hit-call score of the fitted dose curve at least 0.9, where 1 is the maximum; inactive = score below 0.9.

Test [1] deals with rat Peripheral-type Benzodiazepine Receptor (PBR), Tspo (gene 24230) (UniProt P16257). In words: NVS_MP_rPBR: NovaScreen (NVS) Membrane Protein Assay for rat Peripheral-type Benzodiazepine Receptor (PBR) (AID 2283335; active = hit-call score of the fitted dose curve at least 0.9, where 1 is the maximum). The gist of the method:
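Rat kidney membranes; radioligand binding with displacement, filter-based scintillation counting, 1 h incubation. Primary screen in duplicate at 25 uM, actives followed in concentration series; loss of binding vs DMSO.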

A short description of test [2]: CCTE_Padilla_ZF_Score.General: CCTE's 144 Hour Post-fertilization zebrafish Assay Score for General Malformation, Padilla Lab (AID 2284411). In short, it runs like this: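 Wild-type zebrafish embryos were plated singly at 6-8 hpf in 10% Hanks' and exposed in sealed wells at 26C until rinsed on 5 dpf. At 6 dpf two blinded assessors scored mortality, hatching and malformations by stereomicroscopy; gain-of-signal versus DMSO.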

Test [3] is described as follows: CEETOX_H295R_OHPREG: CeeTox H295R High-throughput Steroidogenesis Assay for OH-Pregnenolone (OHPREG) (AID 2283434). Conditions: actives raise or lower the signal. The gist of the method:
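Hormone levels in spent medium were measured by tandem mass spectrometry following liquid-liquid extraction. Cells (H295R) had been forskolin-stimulated (10 uM, 48 h) before a 48 h chemical exposure at 0.1% DMSO, with activity fitted in both directions against DMSO.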

Test [4] in a line: CEETOX_H295R_OHPROG: CeeTox H295R High-throughput Steroidogenesis Assay for OH-Progesterone (OHPROG) (AID 2283435).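 For AC50: human adrenal H295R cells primed 48 h with 10 µM forskolin.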 The settings on record: actives raise or lower the signal. In short, it runs like this:
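H295R adrenal cells prestimulated 48 h with 10 uM forskolin, then exposed 48 h to chemical (0.1% DMSO final). 17alpha-hydroxyprogesterone in medium quantified by HPLC-MS/MS; bidirectional fit versus DMSO, with MTT viability measured in the same wells.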

Test [5] can be described thus: CEETOX_H295R_PROG: CeeTox H295R High-throughput Steroidogenesis Assay for Progesterone (PROG) (AID 2283442).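 For AC50: human H295R adrenal cells primed with 10 µM forskolin before dosing.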 Conditions: actives raise or lower the signal. The gist of the method:
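Progesterone secreted by human H295R cells was measured by LC-MS/MS following 48 h chemical exposure at 0.1% DMSO, preceded by 48 h forskolin (10 uM) stimulation. Same-well MTT viability; cytotoxic concentrations diluted 10- or 100-fold and retested.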

The nature of test [6]: CCTE_Deisenroth_AIME_384WELL_CTox_Active: Cytotoxicity Assessment (CTOX) in CCTE's 384-well Estrogen Receptor Transactivation Assay with AIME metabolic competence (metabolism positive), Deisenroth Lab (AID 2284037; active = hit-call score of the fitted dose curve at least 0.9, where 1 is the maximum;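 note: chemicals first conditioned 2 h by alginate-bound induced rat liver S9 before cells; activity means signal loss indicating cell death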). In short, it runs like this: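 Cytotoxicity in VM7Luc4E2 breast cells, 24 hour, measured as protease-substrate fluorescence loss, after 2-hour metabolic conditioning with induced rat hepatic S9 in alginate microspheres. Concentrations 0.002 - 200 uM, 10 points, bidirectional fitting.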

Test [7] has as its target Nucleoli Translocation, AR (gene 367) (UniProt P10275). In words: UPITT_HCI_U2OS_AR_TIF2_Nucleoli_Agonist: University of Pittsburgh U2OS Androgen Receptor-Transcriptional Intermediary Factor 2 (AR-TIF2) Agonism High Content Imaging Assay for Nucleoli Translocation (AID 2283998; active = hit-call score of the fitted dose curve at least 0.9, where 1 is the maximum). In short, it runs like this:
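Nucleolar translocation of AR-RFP, with TIF2-GFP coexpressed in human osteosarcoma U2OS, imaged by high-content fluorescence. Compounds tested singly at 20 uM final, confirmed in triplicate, then titrated 0.195–50 uM final; gain-of-signal relative to DMSO.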

In test [8] the target is Ratio of Nucleoli Translocation and Cytoplasm, AR (gene 367) (UniProt P10275). Kind of test: UPITT_HCI_U2OS_AR_TIF2_Nucleoli_Cytoplasm_Ratio_Antagonist: University of Pittsburgh U2OS Androgen Receptor-Transcriptional Intermediary Factor 2 (AR-TIF2) Antagonism High Content Imaging Assay for Ratio of Nucleoli Translocation and Cytoplasm (AID 2283999; active = hit-call score of the fitted dose curve at least 0.9, where 1 is the maximum;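 note: antagonists lower the DHT-driven ratio of nucleolar to cytoplasmic red signal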). The gist of the method: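 U2OS cells co-expressing RFP-tagged human AR and GFP-tagged TIF2, antagonist mode with DHT as baseline. Nucleolar-to-cytoplasmic red fluorescence ratio imaged by high-content microscopy; final compound 20 uM (0.2% DMSO) primary, 0.195–50 uM (0.5% DMSO) concentration-response.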
Ratio of Nucleoli Translocation and Cytoplasm, AR (gene 367), sequence (P10275 whole entry, looked up): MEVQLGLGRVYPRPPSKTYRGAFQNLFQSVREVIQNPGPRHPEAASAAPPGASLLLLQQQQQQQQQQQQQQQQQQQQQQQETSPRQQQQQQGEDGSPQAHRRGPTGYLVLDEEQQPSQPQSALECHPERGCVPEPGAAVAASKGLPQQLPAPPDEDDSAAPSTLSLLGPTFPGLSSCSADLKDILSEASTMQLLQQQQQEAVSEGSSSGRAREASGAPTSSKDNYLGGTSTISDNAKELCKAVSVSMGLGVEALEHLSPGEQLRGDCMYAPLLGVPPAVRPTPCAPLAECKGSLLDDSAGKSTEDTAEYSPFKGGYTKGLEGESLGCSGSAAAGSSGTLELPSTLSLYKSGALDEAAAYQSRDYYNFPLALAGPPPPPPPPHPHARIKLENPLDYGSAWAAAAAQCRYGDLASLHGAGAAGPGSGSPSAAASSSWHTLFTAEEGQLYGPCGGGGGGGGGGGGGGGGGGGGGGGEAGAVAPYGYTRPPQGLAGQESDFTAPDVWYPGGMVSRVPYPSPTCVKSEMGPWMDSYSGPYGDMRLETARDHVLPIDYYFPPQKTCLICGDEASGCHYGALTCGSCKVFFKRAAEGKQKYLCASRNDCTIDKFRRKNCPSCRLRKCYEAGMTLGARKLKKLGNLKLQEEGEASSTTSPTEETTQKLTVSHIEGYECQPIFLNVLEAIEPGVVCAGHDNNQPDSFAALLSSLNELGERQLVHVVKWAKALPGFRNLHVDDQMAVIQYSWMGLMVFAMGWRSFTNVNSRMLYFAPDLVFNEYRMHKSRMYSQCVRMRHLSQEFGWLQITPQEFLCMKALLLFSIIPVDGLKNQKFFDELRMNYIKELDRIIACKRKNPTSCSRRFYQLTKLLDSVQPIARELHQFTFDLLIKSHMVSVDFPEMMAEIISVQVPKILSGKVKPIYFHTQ

For test [9] the target is unchanged. Kind of test: UPITT_HCI_U2OS_AR_TIF2_Nucleoli_Cytoplasm_Ratio_Agonist: University of Pittsburgh U2OS Androgen Receptor-Transcriptional Intermediary Factor 2 (AR-TIF2) Agonism High Content Imaging Assay for Ratio of Nucleoli Translocation and Cytoplasm (AID 2284000; active = hit-call score of the fitted dose curve at least 0.9, where 1 is the maximum;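 note: hits raise the red nucleolar to cytoplasm ratio above vehicle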). The gist of the method: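 Read-out first: nucleolar-to-cytoplasm ratio of red (AR-RFP) signal, quantified by high-content imaging in U2OS cells co-expressing TIF2-GFP. Activity is scored as signal increase over DMSO. Single-point screening used 20 uM final (0.2% DMSO).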

For test [10], the target named is Peroxisome proliferator-activated receptor gamma (Homo sapiens) (UniProt P37231). Kind of test: OT_PPARg_PPARgSRC1_0480: Odyssey Thera (OT) 8-hour Protein-Complementation Assay for Peroxisome Proliferator-activated Receptor Gamma / SRC-1 Co-activator (AID 2283387; active = hit-call score of the fitted dose curve at least 0.9, where 1 is the maximum;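 note: nuclear to cytoplasmic split Venus YFP fluorescence ratio reporting PPARg SRC-1 interaction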). The gist of the method: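 Read-out: 488 nm N/C fluorescence ratio from complemented Venus YFP fragments, ≥350 cells per image, gain-of-signal fitted against DMSO baseline. Fusions of PPARg/SRC-1 with IFP1/IFP2 expressed transiently in HEK293T; compounds applied 8 h.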
Peroxisome proliferator-activated receptor gamma (Homo sapiens), sequence (P37231 whole entry, looked up, the tested form may be a part): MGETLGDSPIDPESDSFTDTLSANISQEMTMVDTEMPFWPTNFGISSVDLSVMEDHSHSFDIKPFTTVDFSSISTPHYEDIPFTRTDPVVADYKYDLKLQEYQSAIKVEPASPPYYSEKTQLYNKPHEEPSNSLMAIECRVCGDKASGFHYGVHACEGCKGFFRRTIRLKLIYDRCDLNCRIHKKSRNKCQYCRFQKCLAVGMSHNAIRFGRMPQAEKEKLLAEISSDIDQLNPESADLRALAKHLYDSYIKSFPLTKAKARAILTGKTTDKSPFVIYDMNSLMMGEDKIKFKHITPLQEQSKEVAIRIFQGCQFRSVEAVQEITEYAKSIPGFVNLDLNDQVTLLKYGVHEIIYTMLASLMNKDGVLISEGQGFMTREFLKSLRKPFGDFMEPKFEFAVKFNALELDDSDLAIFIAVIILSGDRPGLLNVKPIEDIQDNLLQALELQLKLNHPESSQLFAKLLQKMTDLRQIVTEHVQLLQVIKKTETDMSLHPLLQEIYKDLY

Test [11] can be described thus: CEETOX_H295R_11DCORT: CeeTox H295R High-throughput Steroidogenesis Assay for 11-Deoxycortisol (11DCORT) (AID 2283432).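 For AC50: 11-deoxycortisol secreted into the medium measured by LC-MS/MS.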 The settings on record: actives raise or lower the signal. The gist of the method: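 H295R cells; 10 uM forskolin prestim 48 h; compound in 0.1% DMSO 48 h; media extracted with MTBE; 11-deoxycortisol by LC-MS/MS, 7-point standard curve; gain/loss vs DMSO baseline; viability by MTT in same wells.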

A short description of test [12]: CEETOX_H295R_CORTIC: CeeTox H295R High-throughput Steroidogenesis Assay for Corticosterone (CORTIC) (AID 2283437).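 Note: corticosterone secreted into medium quantified by mass spectrometry.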 Conditions: actives raise or lower the signal. In short, it runs like this: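 Corticosterone secreted into medium is measured by reverse-phase HPLC with tandem MS following liquid-liquid extraction. Cells are forskolin-stimulated (10 uM, 48 h) before 48 h test exposure; activity fitted in both directions against DMSO.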

Test [13] is described as follows: CEETOX_H295R_CORTISOL: CeeTox H295R High-throughput Steroidogenesis Assay for Cortisol (AID 2283438).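 Note: cortisol secreted into medium quantified by LC-MS/MS.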 The settings on record: actives raise or lower the signal. The gist of the method:
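Forskolin-primed H295R cells (10 uM, 48 h) treated 48 h with test chemical in 0.1% DMSO. Cortisol in medium quantified by MTBE extraction and HPLC-MS/MS; bidirectional fit vs DMSO, MTT viability in same wells.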

A short description of test [14]: CEETOX_H295R_DOC: CeeTox H295R High-throughput Steroidogenesis Assay for DOC (AID 2283439). Conditions: actives raise or lower the signal. The gist of the method:
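H295R cells prestimulated 48 h with 10 uM forskolin, then exposed 48 h to test chemical (0.1% DMSO final). Medium 11-deoxycorticosterone measured by HPLC-MS/MS after MTBE extraction; bidirectional fit vs DMSO, viability checked by MTT in same wells.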

The test system of test [15] is Sodium/Iodide Symporter (NIS), SLC5A5 (gene 6528). In words: CPHEA_Stoker_NIS_Inhibition_RAIU: CPHEA's Radioactive Iodide Uptake (RAIU) Assay for Sodium/Iodide Symporter (NIS) Inhibition, Stoker and Laws Labs (AID 2283841; active = hit-call score of the fitted dose curve at least 0.9, where 1 is the maximum). In short, it runs like this:
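HEK293T cells stably expressing human NIS (hNIS-HEK293T-EPA) were exposed to test chemicals at 0.001–100uM (0.5% final DMSO) with 125I at a final 329pM in HBSS/10mM HEPES pH 7.4. After 2 hours at room temperature and ice-cold washes, intracellular 125I was counted as CPM and normalized to DMSO wells.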

The nature of test [16]: CPHEA_Stoker_NIS_Cytotoxicity: Cytotoxicity Assessment for CPHEA's Radioactive Iodide Uptake (RAIU) Assay for Sodium/Iodide Symporter (NIS) Inhibition, Stoker and Laws Labs (AID 2283897; active = hit-call score of the fitted dose curve at least 0.9, where 1 is the maximum). The gist of the method: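 hNIS-HEK293T-EPA human kidney cells were exposed for 2 hours at room temperature to test chemicals (0.001–100uM, 0.5% final DMSO) in HEPES-buffered HBSS, pH 7.4. Viability was read as ATP content by luciferase bioluminescence, loss of signal versus DMSO.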

Test [17] concerns the target human Ephrin type-A Receptor 1 (EphA1), EPHA1 (gene 2041) (UniProt P21709). In words: NVS_ENZ_hEphA1: NovaScreen (NVS) Enzymatic Assay for human Ephrin type-A Receptor 1 (EphA1) (AID 2283158; active = hit-call score of the fitted dose curve at least 0.9, where 1 is the maximum;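 note: activity is signal loss versus DMSO meaning EphA1 kinase inhibition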). The gist of the method: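 Fluorescent substrate conversion, resolved by mobility-shift separation, measured 1 hour post-dosing using recombinant enzyme; signal loss relative to DMSO baseline. Single-concentration duplicates at 25 uM preceded singleton concentration series topping at 50 uM.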

Test [18] concerns the target Bile acid receptor (Homo sapiens) (UniProt Q96RI1). In words: OT_FXR_FXRSRC1_0480: Odyssey Thera (OT) 8-hour HEK293T Protein-Complementation Assay for Farnesoid X receptor/SRC-1 Co-activator (AID 2283383; active = hit-call score of the fitted dose curve at least 0.9, where 1 is the maximum). In short, it runs like this:
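HEK293T protein-fragment complementation assay: FXR and SRC-1 coactivator are fused to reporter fragments, and their interaction restores a fluorescent reporter. Readout was taken 8 h after dosing, with gain of signal fit relative to DMSO.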

rat Peripheral-type Benzodiazepine Receptor (PBR), Tspo (gene 24230), sequence (P16257 whole entry, looked up): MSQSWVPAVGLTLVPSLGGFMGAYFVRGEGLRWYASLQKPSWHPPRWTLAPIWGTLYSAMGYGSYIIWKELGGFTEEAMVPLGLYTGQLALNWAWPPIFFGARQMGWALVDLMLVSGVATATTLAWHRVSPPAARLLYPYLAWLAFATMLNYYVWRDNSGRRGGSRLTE
Nucleoli Translocation, AR (gene 367), sequence (P10275 whole entry, looked up): as the sequence (P10275 whole entry, looked up) above
human Ephrin type-A Receptor 1 (EphA1), EPHA1 (gene 2041), sequence (P21709 whole entry, looked up): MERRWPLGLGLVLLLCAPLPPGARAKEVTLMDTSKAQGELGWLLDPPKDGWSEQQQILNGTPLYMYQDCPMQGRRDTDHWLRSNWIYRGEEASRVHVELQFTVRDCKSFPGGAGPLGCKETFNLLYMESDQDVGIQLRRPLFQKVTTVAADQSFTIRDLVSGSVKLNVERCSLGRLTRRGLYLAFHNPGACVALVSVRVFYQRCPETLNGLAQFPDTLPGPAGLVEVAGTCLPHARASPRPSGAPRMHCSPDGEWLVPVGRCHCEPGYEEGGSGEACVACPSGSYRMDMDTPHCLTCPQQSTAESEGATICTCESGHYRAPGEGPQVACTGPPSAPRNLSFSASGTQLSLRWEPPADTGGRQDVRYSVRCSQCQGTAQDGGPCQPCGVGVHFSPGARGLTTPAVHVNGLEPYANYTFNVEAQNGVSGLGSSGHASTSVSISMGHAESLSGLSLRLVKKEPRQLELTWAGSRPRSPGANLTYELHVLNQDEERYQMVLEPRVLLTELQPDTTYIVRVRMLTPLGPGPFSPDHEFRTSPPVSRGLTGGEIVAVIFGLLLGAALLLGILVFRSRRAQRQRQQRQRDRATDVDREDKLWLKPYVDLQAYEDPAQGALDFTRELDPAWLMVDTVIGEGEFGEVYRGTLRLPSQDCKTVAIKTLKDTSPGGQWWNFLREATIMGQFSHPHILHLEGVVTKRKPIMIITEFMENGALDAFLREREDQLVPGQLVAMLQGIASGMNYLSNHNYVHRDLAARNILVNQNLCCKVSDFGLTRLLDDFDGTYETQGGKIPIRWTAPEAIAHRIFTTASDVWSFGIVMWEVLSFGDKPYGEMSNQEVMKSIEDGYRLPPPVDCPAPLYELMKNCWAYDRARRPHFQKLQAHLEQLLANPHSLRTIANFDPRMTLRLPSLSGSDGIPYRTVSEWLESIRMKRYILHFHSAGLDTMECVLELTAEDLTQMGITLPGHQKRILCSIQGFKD
Bile acid receptor (Homo sapiens), sequence (Q96RI1 whole entry, looked up, the tested form may be a part): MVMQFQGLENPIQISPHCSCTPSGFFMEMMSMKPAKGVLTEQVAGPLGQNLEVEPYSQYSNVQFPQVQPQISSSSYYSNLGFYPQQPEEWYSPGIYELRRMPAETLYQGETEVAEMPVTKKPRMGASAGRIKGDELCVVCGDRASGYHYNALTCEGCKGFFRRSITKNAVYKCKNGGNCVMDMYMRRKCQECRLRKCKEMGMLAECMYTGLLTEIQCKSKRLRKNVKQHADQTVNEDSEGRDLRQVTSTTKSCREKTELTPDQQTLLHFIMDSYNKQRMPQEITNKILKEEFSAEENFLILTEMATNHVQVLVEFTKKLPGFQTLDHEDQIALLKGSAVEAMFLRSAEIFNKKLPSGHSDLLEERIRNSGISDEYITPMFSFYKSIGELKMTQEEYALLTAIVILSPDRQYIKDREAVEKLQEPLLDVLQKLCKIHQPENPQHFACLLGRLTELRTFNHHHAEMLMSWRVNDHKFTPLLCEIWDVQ

On to `CC(C)COP(=O)(OCC(C)C)OCC(C)C`, for which, in test [1], the AC50 (as a rule, the concentration at which the activity in the assay is half-maximal) is 19.2 µM (active). For the same compound, in test [2], the result was inactive.

In the case of `C=CC(=O)OCC(CC)CCCC` (stereo unspecified), the compound was called inactive in [2].

In the case of `Nc1ccc(Cl)c(Cl)c1`, the compound was called inactive in test [3] and in test [6]. In addition, the AC50 in test [4] is 33.3 µM (active); in test [5], 10.7 µM (active).

As to `C=COCCCl`, the compound was called inactive in [7], in test [8], in test [9] and in [2].

As for `O=CNC(N1CCN(C(NC=O)C(Cl)(Cl)Cl)CC1)C(Cl)(Cl)Cl` (stereo unspecified), the result in test [10], in test [3], in test [4], in test [12], in [13] and in [14] was inactive. Besides, the compound was called inactive in [5], in [15], in test [16], in test [7], in [8] and in test [9]. The half-maximal activity concentration (AC50) in test [11] is 50 µM (active).

In the case of `O=c1c2ccccc2c(=O)c2c1cc(Cl)c1[nH]c3c([nH]c12)c(Cl)cc1c(=O)c2ccccc2c(=O)c13`, the compound was called inactive in test [2].

For `Cc1ccc(OP(=O)(Oc2ccc(C)cc2)Oc2ccc(C)cc2)cc1` (tested in a mixture with another compound), the concentration at half-maximal activity (AC50) in [1] is 150 nM (active) and 5.34 µM (active); in test [2] it was 2.6 µM (active). In addition, the compound was classed as inactive in test [11], in test [3], in test [4], in [12], in [13] and in [14]. The compound was classed as inactive in test [5], in test [15] and in [16].

Consider `O=C=Nc1ccccc1`, for which the results for the concentration at half-maximal activity (AC50) in test [3] and in test [5] were 499 nM (active) and 0.492 µM (active), respectively. For the same compound, in test [4], the result was inactive.

Regarding `N#CCCCCC#N`, the call in test [17] and in test [18] was inactive.
